# Only a selection was taken, and hits are over-represented in it overall.
# CBX7 inh: CBX7 chromodomain binding inhibitors, primary screen, biochemical, AlphaScreen; normalised signal (fraction of DMSO) (concentration not given with the values); 66,000 tested, 1.1% active; AlphaScreen His6-CBX7 / biotin-H3K27me3 peptide binding; hits give low values; AID 1224903, 2016; Chromobox protein homolog 7 (Homo sapiens), O95931; in the data active = normalised signal below about 0.5
# Target sequence (O95931 whole entry, looked up): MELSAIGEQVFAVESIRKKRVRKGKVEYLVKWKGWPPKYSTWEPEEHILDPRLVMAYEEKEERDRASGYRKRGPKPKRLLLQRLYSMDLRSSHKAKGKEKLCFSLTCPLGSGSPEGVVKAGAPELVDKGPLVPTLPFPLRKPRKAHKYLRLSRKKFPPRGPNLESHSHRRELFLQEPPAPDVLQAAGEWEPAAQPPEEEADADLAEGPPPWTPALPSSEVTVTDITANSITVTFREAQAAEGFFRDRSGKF
# Starred values were filed as active, the others as inactive.
SMILES,CBX7 inh
CC(=O)Nc1cccc(Oc2nnc(-c3ccc(C)c(C)c3)c3ccccc23)c1,1.02
COC(=O)c1c[nH]n2c(NC3CCCCC3)c(-c3cccc(C)c3)nc12,0.509
COc1ccccc1CNc1ccc2c(c1)ncn2-c1ccccc1OC,0.592
CCCCOc1ccc(-c2nc3c(C(=O)OC)c[nH]n3c2NC2CCCCC2)cc1,0.187*
COc1ccc2c(c1)c(CC(=O)Nc1ccccn1)c(C)n2C(=O)c1ccc(Cl)cc1,0.414*
NC(=O)C1CC(=O)N(c2ccc(O)cc2)C1 (stereo unspecified),0.909
Cc1ccc2nsnc2c1NC(=O)c1cc(Br)ccc1Cl,1.01
COc1ccc(Nc2c(-c3ccccc3)nc3ncccn23)cc1OC,1.06
CC1=C(C(=O)Nc2cccc(C)n2)C(c2cccc(Oc3ccccc3)c2)C2=C(CCCC2=O)N1 (stereo unspecified),1.13
CCOc1ccc(CCNC(=O)CC2Oc3ccccc3NC2=O)cc1OCC (stereo unspecified),1.11
COc1ccc(NC(=O)[C@H](Cc2ccccc2)N2Cc3ccccc3C2=O)cc1OC,0.417*
CCc1cc(C)cc(OCC(O)Cn2cnc3cc(C)c(C)cc32)c1 (stereo unspecified),0.562
Cc1ccc(C(c2ccccc2)N2CCN(CCCc3c[nH]c4ccccc34)CC2)cc1 (stereo unspecified),0.488*
Cc1ccc(CCNC(=O)CN2C(=O)COc3ccc(C(C)(C)C)cc32)cc1,0.821
COC(=O)c1c[nH]n2c(NC3CCCCCC3)c(-c3cccc(OC)c3)nc12,0.495*
CN(Cc1ccccc1)C(C(=O)NC1CCCC1)c1ccccc1 (stereo unspecified),0.857
COC(=O)c1c[nH]n2c(NC3CCCCC3)c(-c3cccc(OC)c3)nc12,0.554
Cc1cccc(-c2noc(CN(C(=O)COc3ccccc3)C(C)C)n2)c1,0.895
Cc1ccccc1Nc1c(-c2ccccn2)nc2ccc(Br)cn12,0.916
Cc1cc(NC(=O)CSc2nc(NCc3ccc(Cl)cc3)c3ccccc3n2)n[nH]1,0.831
Cc1ccc(C)c(-c2[nH]c(-c3ccc(O)cc3)nc2-c2ccccc2)c1,0.58
CN(C)c1ccc(Nc2nc(-c3ccccc3)cs2)cc1,0.337*
CCOc1ccc(CCNC(=O)C2CCN(S(=O)(=O)c3cnc[nH]3)CC2)cc1OCC,0.886
CCOC(CNC(=O)c1cc2c(-c3ccccc3F)nn(C)c2s1)OCC,1.07
COc1cccc(-c2nc(-c3ccccc3)c(-c3cc([N+](=O)[O-])ccc3C)[nH]2)c1OC,0.369*
SMILES,CBX7 inh
c1nc(Oc2ccc3c4c2CCCN4CCC3)c2c3c(sc2n1)CCCC3,0.268*
COc1ccc(NS(=O)(=O)c2ccc3c(c2)CCN3C(=O)C2CCC2)cc1OC,0.767
COc1ccc(NC(=O)c2c(NCc3cccnc3)sc3c2CCC(C)C3)c(OC)c1 (stereo unspecified),0.462*
Fc1cccc(NCc2cn3cccnc3n2)c1,0.941
COc1cc(C(=O)NCc2nnc(SCC(=O)Nc3cc(C)on3)o2)cc(OC)c1OC,0.0511*
CN(Cc1ccccc1)S(=O)(=O)c1ccc(C(=O)Nc2nc(-c3ccccn3)cs2)cc1,0.94
Cc1[nH]c2ccc(OCc3ccccc3)cc2c1CCNC(=O)c1ccnn1C,0.484*
COc1ccc(NC(=O)[C@H](CCSC)N2Cc3ccccc3C2=O)cc1OC,0.769
CC(C)CCNC(=O)CN1C(=O)CSc2ccc(S(=O)(=O)N3CCCCC3)cc21,1.06
COc1ccc(-c2nc(-c3ccccc3)c(-c3ccc(F)cc3)[nH]2)cc1,0.85
CC1CN(S(=O)(=O)c2ccc(C(=O)Nc3nc(-c4ccccn4)cs3)cc2)CC(C)O1 (stereo unspecified),0.307*
Cn1cnc2cc(NCc3cccc(Br)c3)ccc21,0.851
COc1ccc(OCC(O)Cn2c(=N)n(CCN3CCOCC3)c3ccccc32)cc1 (stereo unspecified),1.01
COc1ccc(CN2C(=O)c3cccnc3C2Nc2cc(Cl)ccc2OC)cc1 (stereo unspecified),0.00532*
COC(=O)c1c[nH]n2c(NC3CCCCC3)c(-c3cccc(Br)c3)nc12,0.517
Cn1cnc(S(=O)(=O)NCc2ccccc2)c1,1.01
CCOc1ccc(N2C(=O)c3ccccc3C2Nc2ccc(C)cc2)cc1 (stereo unspecified),0.917
Cc1ccc2nc(-c3ccc(NC4=NS(=O)(=O)c5ccccc54)cc3)sc2c1,1.05
Cn1c(C(=O)O)c(CC(=O)Nc2ccc(F)c(Cl)c2)c2ccccc21,0.901
Fc1ccc(-c2nnc3ccc4ccccc4n23)cc1,0.872
COc1ccccc1NC(=O)c1sc2ncn(CC(=O)N3CCCC(C)C3)c(=O)c2c1C (stereo unspecified),1.06
CC1CCCC(C)N1Cc1nn2c(C(F)(F)F)c3c(nc2c1Cl)-c1ccccc1CC3 (stereo unspecified),1.09
Cc1ccc(C(=O)CSc2n[nH]c(-c3ccncc3)n2)cc1,0.713
COc1ccc(NC2c3ncccc3C(=O)N2Cc2ccc(F)cc2)cc1 (stereo unspecified),0.641
COc1ccc(C(=O)c2cn(Cc3ccc(Cl)cc3)c3ccccc3c2=O)cc1,0.624
SMILES,CBX7 inh
O=C1c2ccccc2C(Nc2ccc(F)cc2)N1c1cccnc1 (stereo unspecified),1.01
CCOC(=O)c1cnn(-c2ccc(C)cc2)c1C1CCN(C(=O)OC(C)(C)C)CC1,0.982
Cc1ccccc1-c1nc(CS(=O)(=O)CC(=O)N2CCN(Cc3ccccc3)CC2)c(C)o1,0.694
CCCc1cc(-c2onc(C)c2-c2ccc3c(c2)OCCCO3)c(O)cc1OC,0.681
CCCn1cnc2cc(NCc3ccc(Br)cc3)ccc21,0.326*
CC1CCN(S(=O)(=O)c2ccc(C(=O)Nc3nc(-c4ccncc4)cs3)cc2)CC1,0.998

# Bioassay records (PubChem BioAssay)
